TCR activator: activators of T cell receptors; primary human leukocytes, anti-CD3, IL-2 HTRF, 48 h; 330,000 tested, under 10 active; Potency, µM (doses to about 9.22 µM), inactives show at the highest dose activation of IL-2 secretion, actives largely listed as activators; AID 504894; also: % of control where 0% means no effect
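IL-2 release read by HTRF sandwich (Eu cryptate donor, d2 acceptor, 665 nm emission) after 48 hr exposure of primary human leukocytes to compound together with anti-CD3 beads in the absence of co-stimulatory signals.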
a7 integrin act: activators of alpha7 integrin expression for muscular dystrophy. alpha7betagal myoblasts, beta-gal FDG fluorescence, 48 h. Potency, µM (doses to about 38.3 µM), for the others: top-dose activation, hits mostly activators. 0.064% of 350,000 active;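 also: potency is read from the fitted curve at half-maximal effect; 100% = response of the positive control SU9516; nearly all actives have a fitted effect of over 60% in size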
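Alpha7betagal+/- myoblasts (passage 13) were plated 16-24 hr, then exposed to compounds (1:260 dilution of DMSO stock) for 48 hours at 37C. After MPER lysis, β-galactosidase reporter activity was read as FDG fluorescence (ex 480/em 540) after 30 minutes.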
Giardia kill: kills Giardia lamblia; Giardia lamblia trophozoite viability; AID 540267; 0.15% of 340,000 active; activity change, % at 7.66 µM, hits read low; in the data active = activity change below about -80%; inconclusive = between about -30% and that limit;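 also: parasites exposed to compound for two days anaerobically before the ATP read; % is scaled to controls: 0 for no effect and ±100 for the full control effect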
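Giardia lamblia trophozoites (100 cells/well) were incubated with compounds for 48 h at 37 deg C under anaerobic conditions. Viability was read as ATP content by one-step luminescence after 15-30 min at room temperature.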
Chronic BCR inh: inhibitors of chronic active B-cell receptor signaling; 0.05% of 340,000 active; ABC-DLBCL IkBa-CBG/CBR reporter, luminescence ratio, 4 h; Potency, µM (doses to about 46.1 µM), inactives show top-dose activity change, negative = inhibition, actives largely listed as inhibitors; active = well fitted inhibition curve with a large enough effect in the signal ratio, with a control signal flat, not every such curve was filed as active; inconclusive = small, poorly fitted or top-dose-only effect, or effect the other way, or a change in a side signal; the % refers to the signal ratio;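 also: potency is read from the fitted curve at half-maximal effect; plate controls were basal doxycycline-induced cells for no effect and cells given 10 µM MG132 for full effect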
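Doxycycline induced both beetle luciferases in TMD8 lymphoma cells; IKK-driven degradation limits the IkappaBalpha-fused green signal, while red luminescence normalises for cell number and nonspecific effects. Compounds tested up to 46 uM, 4 hrs.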
* marks the source's active call; other numbers are inactive results; [ ] = dose if it differs, or a comment. Most compounds without a hit are left out; they make up all but 0.25% or so of the library. Unless noted, calls follow the shape of the dose curve; as a rule, active = well fitted curve in the direction sought with a large enough effect; inconclusive = small, poorly fitted or top-dose-only effect, or another doubt; inactive = no such curve, though single readings can be large; an effect the other way counts as inactive or inconclusive.

How did O=c1c2ccccc2nc(/C=C/c2ccc([N+](=O)[O-])o2)n1-c1ccc(O)cc1 do in these assays?
TCR activator: -1%; a7 integrin act: -10%; Giardia kill: -85*; Chronic BCR inh: inconclusive

What do the screens show for `NC(=O)CC(NC(=O)Cc1cccc2ccccc12)c1ccc(N2CCc3ccccc3C2)c([N+](=O)[O-])c1` (stereo not drawn)?
TCR activator: -6%; a7 integrin act: 9%; Giardia kill: 9; Chronic BCR inh: inconclusive

How did Nc1[nH]n(-c2ccccc2)c(=O)c1N=Nc1ccc2ncsc2c1 do in these assays?
TCR activator: 1%; a7 integrin act: 13%; Giardia kill: -1; Chronic BCR inh: inconclusive

Results for O=[N+]([O-])c1cc([As](=O)(O)c2ccc(O)c([N+](=O)[O-])c2)ccc1O ?
TCR activator: -1%; a7 integrin act: 28%; Giardia kill: -83*; Chronic BCR inh: -1%

Results for O=[N+]([O-])c1cccc2c([As](=O)(O)O)cccc12 ?
TCR activator: -3%; a7 integrin act: -17%; Giardia kill: -94*; Chronic BCR inh: inconclusive

What do the screens show for `Cc1cccc(-n2c(/C=C/c3cccc4ccccc34)nc3ccccc3c2=O)c1`?
Chronic BCR inh: -2%

What do the screens show for `CN(C)C(=S)SSC(=S)N(C)C`?
TCR activator: -3%; Giardia kill: -85*; Chronic BCR inh: inconclusive

How did Cc1nccc(-c2cc(-c3ccc(Cl)cc3Cl)no2)n1 do in these assays?
TCR activator: 7%; a7 integrin act: 21%; Giardia kill: 0; Chronic BCR inh: inconclusive

Results for Cc1ccc(S(=O)(=O)Cc2ccc(C(=O)N3CCN(c4cccc(C)c4C)CC3)o2)cc1 ?
TCR activator: 6%; a7 integrin act: -34%; Giardia kill: -21; Chronic BCR inh: 13µM*

Results for CC1CCCN(c2nc(N(C)c3ccccc3)nc(N)c2[N+](=O)[O-])C1 (stereo not drawn) ?
TCR activator: -4%; a7 integrin act: 0%; Giardia kill: 27; Chronic BCR inh: inconclusive

What do the screens show for `O=C1c2ccccc2-c2cccc3cccc1c23`?
TCR activator: -4%; Giardia kill: 2

Results for CC(=O)Nc1ccc2nc(NC(=O)c3ccc([N+](=O)[O-])o3)sc2c1 ?
TCR activator: 10%; a7 integrin act: -28%; Giardia kill: 2; Chronic BCR inh: inconclusive

Results for Cc1ccc(-c2nc3c(=O)n(C)c(=O)nc-3n(C)n2)cc1 ?
Giardia kill: -95*

How did O=C(CCn1nc(-c2ccc(Cl)cc2)ccc1=O)N1CCC2(CC1)OCCO2 do in these assays?
TCR activator: 3%; a7 integrin act: -16%; Giardia kill: -14; Chronic BCR inh: -10%

How did CNC(=O)Oc1ccc(-c2cn3cc(Cl)ccc3n2)cc1 do in these assays?
TCR activator: 0%[46.1 µM]; a7 integrin act: -17%; Giardia kill: -86*; Chronic BCR inh: inconclusive

Results for O=[N+]([O-])c1ccc(N2CCCCC2)c2ncccc12 ?
TCR activator: -14%; a7 integrin act: 14%; Giardia kill: -22; Chronic BCR inh: inconclusive

What do the screens show for `NC1=Nc2cccc3cccc1c23`?
TCR activator: 12%; a7 integrin act: 7.9µM*; Giardia kill: -4; Chronic BCR inh: inconclusive

How did O=[N+]([O-])c1cc(-c2ccc([As](=O)(O)O)cc2)ccc1[As](=O)(O)O do in these assays?
Chronic BCR inh: -1%

What do the screens show for `CN(CC(=O)Nc1ccccc1C(F)(F)F)C(=O)Cn1c(=O)oc2ccccc21`?
TCR activator: -87%; a7 integrin act: -1%; Giardia kill: 2; Chronic BCR inh: inconclusive

How did Cc1cccc(-n2c(/C=C/c3ccc([N+](=O)[O-])o3)nc3ccccc3c2=O)c1 do in these assays?
TCR activator: 1%[46.1 µM]; a7 integrin act: -55%; Giardia kill: -88*; Chronic BCR inh: 0%

Results for COc1cc2c(cc1OC)-c1c(OC)c(OC)c(OC)c3ccnc(c13)C2=O ?
TCR activator: 1%; a7 integrin act: -15%; Giardia kill: -83*; Chronic BCR inh: 3%

How did COc1cc(NC(=O)c2cccc(C)c2)ccc1NC(=O)c1cc2ccccc2o1 do in these assays?
TCR activator: 10%; a7 integrin act: -10%; Giardia kill: 6; Chronic BCR inh: inconclusive

Results for O=C(NCC1CCCO1)C1CCN(C2CCN(C(=O)Cc3ccsc3)CC2)CC1 (stereo not drawn) ?
TCR activator: 6%; a7 integrin act: inconclusive; Giardia kill: 1; Chronic BCR inh: -4%

What do the screens show for `O=C(NNC(=S)Nc1ccccc1)C1CCCCC1`?
TCR activator: -7%; a7 integrin act: 5%; Giardia kill: 8; Chronic BCR inh: inconclusive

How did O=C1SC(Cc2ccccc2)C(=O)N1c1ccccc1 (stereo not drawn) do in these assays?
TCR activator: -1%; a7 integrin act: 7.9µM*; Giardia kill: -12; Chronic BCR inh: inconclusive

How did Cn1ncnc2c(=O)n(C)c(=O)nc1-2 do in these assays?
TCR activator: 7%; a7 integrin act: 41%; Giardia kill: -88*; Chronic BCR inh: inconclusive

How did O=C(Cn1nc(-c2ccc(Cl)cc2)ccc1=O)N1CCC2(CC1)OCCO2 do in these assays?
TCR activator: 11%; a7 integrin act: 11µM*; Giardia kill: -4; Chronic BCR inh: -12%

How did O=[N+]([O-])c1oc2ccc3ccccc3c2c1CCO do in these assays?
TCR activator: 1%; a7 integrin act: -46%; Giardia kill: -95*

Bioassay records as filed in PubChem.
